Assay [1] can be described thus: Primary qHTS for small molecule stabilizers of the endoplasmic reticulum resident proteome: Secreted ER Calcium Modulated Protein (SERCaMP) assay (AID 1508630). Also: % is scaled to controls: 0 for no effect and ±100 for the full control effect. In short, it runs like this: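 GLuc-SERCaMP-expressing SH-SY5Y cells, pretreated 16 h with compound, are challenged with thapsigargin to empty ER calcium stores; after 4 h, coelenterazine is added directly to the medium and luminescence is imaged.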
(In general: In qHTS, concentration-response curves come from the screen itself.)

Assay [2] in a line: A High-Content qHTS Against Drug Library for the Identification of Small Molecules that Inhibit DYT1 Early Onset Primary Dystonia-Associated Cell Pathology (AID 1645839; calls by dose curve; also: series mostly up to about 46 µM). The method in brief:
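Readout: %pathology, the punctate EGFP-TorsinA distribution from imaging, as the primary channel and cell count as the toxicity counterscreen. HEK293 Flp-In cells expressing delE TorsinA were induced with tetracycline and treated with compound for 48 h.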

The target in assay [3] is Cytochrome P450 2D6 (Homo sapiens) (UniProt P10635). In words: Cytochrome P450 family 2 subfamily D member 6 (CYP2D6) small molecule antagonists: luciferase biochemical (cell-free) qHTS assay (AID 1645840; active = well fitted curve in the direction sought with a large enough effect in the repeat runs; an effect the other way counts as inactive or inconclusive; also: nearly all actives have a fitted effect of over 55% in size; also: potency is read from the fitted curve at half-maximal effect). The method in brief: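 P450-Glo luminescent screen: recombinant CYP2D6 enzyme–proluciferin substrate mix preincubated with compound 10 min at room temperature, then NADPH regeneration added for 1 h at room temperature. Detection reagent added for 20 min; luciferin light read as relative luminescence units.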
Sequence of Cytochrome P450 2D6 (Homo sapiens) (P10635 whole entry, looked up): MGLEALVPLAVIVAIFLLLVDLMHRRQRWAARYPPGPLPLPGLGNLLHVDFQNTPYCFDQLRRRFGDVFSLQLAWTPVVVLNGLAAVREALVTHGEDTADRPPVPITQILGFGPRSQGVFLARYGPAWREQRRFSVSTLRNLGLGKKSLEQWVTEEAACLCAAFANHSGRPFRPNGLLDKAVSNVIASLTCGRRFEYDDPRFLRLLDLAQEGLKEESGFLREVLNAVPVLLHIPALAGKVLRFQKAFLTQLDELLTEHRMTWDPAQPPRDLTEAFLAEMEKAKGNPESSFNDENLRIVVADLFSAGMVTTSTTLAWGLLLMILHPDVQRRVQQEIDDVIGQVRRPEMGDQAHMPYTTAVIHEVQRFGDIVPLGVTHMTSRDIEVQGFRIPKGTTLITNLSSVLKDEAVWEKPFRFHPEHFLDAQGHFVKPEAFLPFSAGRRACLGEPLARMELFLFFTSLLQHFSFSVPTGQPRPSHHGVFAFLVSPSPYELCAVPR

Assay [4] addresses Cytochrome P450 2C9 (Homo sapiens) (UniProt P11712). In words: Cytochrome P450 family 2 subfamily C member 9 (CYP2C9) small molecule antagonists: luciferase biochemical (cell-free) qHTS assay (AID 1645842; active = well fitted curve in the direction sought with a large enough effect in the repeat runs; an effect the other way counts as inactive or inconclusive; also: nearly all actives have a fitted effect of over 55% in size; also: potency is read from the fitted curve at half-maximal effect). The method in brief:
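Luminescence, after 20 min with luciferin detection reagent, reflected CYP2C9 turnover during a 1 h NADPH-driven reaction at 37C. Enzyme-substrate mix contained 0.4% bovine serum albumin and was preincubated with compound 10 min at room temperature.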

A further assay addresses Papain (Carica papaya) (UniProt P00784). In words: Primary qHTS assay for inhibitors of the protease papain (AID 1645873).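 Also: papain turnover of Z-FR-AMC read as the AMC fluorescence gain over 10 min; series mostly up to about 50 µM; % is scaled to controls: 0 for no effect and ±100 for the full control effect.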
Assay [5] can be described thus: Primary qHTS for inhibitors of nuclear receptor binding SET domain protein 2 (NSD2) in an isogenic RCH-ACV NSD2 p.E1099K mutant (9B) (AID 1645876). Also: nearly all actives have a fitted effect of over 70% in size. Also: potency is read from the fitted curve at half-maximal effect.
Assay [6] can be described thus: Primary qHTS for inhibitors of nuclear receptor binding SET domain protein 2 (NSD2) in an RCH-ACV wild type WT cells (2C) (AID 1645877). Also: nearly all actives have a fitted effect of over 70% in size. Also: potency is read from the fitted curve at half-maximal effect.
Assay [7] can be described thus: Confirmatory qHTS for small molecule stabilizers of the endoplasmic reticulum resident proteome: Secreted ER Calcium Modulated Protein (SERCaMP) assay (AID 1508628). Also: nearly all actives have a fitted effect of over 40% in size. Also: potency is read from the fitted curve at half-maximal effect. In short, it runs like this: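 SH-SY5Y cells stably expressing GLuc-SERCaMP, treated 16 h with compound (primary 1.53, 7.67, 38.3 uM; confirmation 11 concentrations, up to 76.6 uM), then 100 nM thapsigargin for 4 h. Secreted Gaussia luciferase in medium read by coelenterazine luminescence.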

Assay [8] is described as follows: Cell Viability qHTS for small molecule stabilizers of the endoplasmic reticulum resident proteome (AID 1508629).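 Also: compound exposure about 46 h in total before the viability read.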 Also: potency is read from the fitted curve at half-maximal effect.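 As to max response: human SH-SY5Y neuroblastoma cells carrying the GLuc-SERCaMP reporter; % is scaled to controls: 0 for no effect and ±100 for the full control effect.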 Conditions: cell viability counter-screen, 100 nM thapsigargin for final 4 h.
Assay [9] has as its target N-terminal Xaa-Pro-Lys N-methyltransferase 1 (Homo sapiens) (UniProt Q9BV86). In words: Confirmatory qHTS for Inhibitors of N-terminal methyltransferase 1 (NTMT1): MTaseGlo Assay (AID 1645874).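 Also: luminescence from SAH made as NTMT1 methylates SPKRIA peptide using SAM; series mostly up to about 100 µM; 0% = DMSO control and -100% = no-enzyme control; nearly all actives have a fitted effect of over 65% in size.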 In short, it runs like this: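 NTMT1 (125 nM) preincubated 15 min with compound and 100 uM SAM, then 1 uM SPKRIA peptide added for 30 min at room temperature. SAH detected by MTase-Glo luminescence; normalized to no-enzyme and DMSO controls, fitted to 4-parameter Hill.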

Values joined by “and” are separate entries in the source; they are usually repeats but may differ in a detail not shown here. Identical values can stand only once. Results filed as inconclusive are left out. The source holds several records for some structures; these can differ, active in one and inactive in another. Active and inactive are the calls of the source. Unless noted, calls follow the shape of the dose curve; as a rule, active = well fitted curve in the direction sought with a large enough effect; inconclusive = small, poorly fitted or top-dose-only effect, or another doubt; inactive = no such curve, though single readings can be large; an effect the other way counts as inactive or inconclusive.

Sequence of Cytochrome P450 2C9 (Homo sapiens) (P11712 whole entry, looked up): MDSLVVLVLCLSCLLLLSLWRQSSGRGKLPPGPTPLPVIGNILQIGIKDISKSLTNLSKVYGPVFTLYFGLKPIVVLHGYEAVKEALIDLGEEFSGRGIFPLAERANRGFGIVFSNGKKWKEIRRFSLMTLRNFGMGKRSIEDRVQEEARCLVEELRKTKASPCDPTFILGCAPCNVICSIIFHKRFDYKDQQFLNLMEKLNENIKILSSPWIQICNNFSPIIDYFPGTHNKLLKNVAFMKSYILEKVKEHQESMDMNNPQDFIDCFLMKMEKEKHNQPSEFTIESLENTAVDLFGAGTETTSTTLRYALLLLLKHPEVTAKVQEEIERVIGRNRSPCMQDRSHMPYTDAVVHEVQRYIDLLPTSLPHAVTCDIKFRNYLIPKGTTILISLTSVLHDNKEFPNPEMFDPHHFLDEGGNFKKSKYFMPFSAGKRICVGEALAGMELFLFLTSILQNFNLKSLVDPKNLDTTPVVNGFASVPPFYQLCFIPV
Sequence of Papain (Carica papaya) (P00784 whole entry, looked up, the tested form may be a part): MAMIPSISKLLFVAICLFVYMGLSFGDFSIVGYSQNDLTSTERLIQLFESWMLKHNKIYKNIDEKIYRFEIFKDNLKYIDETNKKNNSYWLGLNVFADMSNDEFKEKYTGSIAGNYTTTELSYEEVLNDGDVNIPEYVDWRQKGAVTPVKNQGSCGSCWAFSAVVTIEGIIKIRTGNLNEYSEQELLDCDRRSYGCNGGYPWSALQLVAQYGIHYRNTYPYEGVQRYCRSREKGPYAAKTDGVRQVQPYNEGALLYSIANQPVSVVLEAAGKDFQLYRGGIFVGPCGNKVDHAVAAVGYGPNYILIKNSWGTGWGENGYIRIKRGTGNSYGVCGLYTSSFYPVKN
Sequence of N-terminal Xaa-Pro-Lys N-methyltransferase 1 (Homo sapiens) (Q9BV86 whole entry, looked up): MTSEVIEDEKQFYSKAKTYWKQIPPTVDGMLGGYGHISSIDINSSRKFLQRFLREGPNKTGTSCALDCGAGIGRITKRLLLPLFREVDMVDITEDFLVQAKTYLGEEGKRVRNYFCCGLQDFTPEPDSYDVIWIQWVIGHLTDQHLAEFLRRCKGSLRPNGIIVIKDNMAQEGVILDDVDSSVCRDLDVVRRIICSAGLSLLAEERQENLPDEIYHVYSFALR

On to `Clc1ccc(C(c2ccccc2Cl)C(Cl)Cl)cc1` (stereo unspecified), for which the Potency result (in assay [1]; in [2]; in assay [3]; with Papain (Carica papaya); in assay [5]; in assay [6]) was “inactive” throughout. For the same compound, the Potency in assay [4] is 12.3 µM (active).

As for `O=C(c1ccc(OCCN2CCCCC2)cc1)c1c(-c2ccc(O)cc2)sc2cc(O)ccc12`, the Potency entry (in [7]; with Papain (Carica papaya)) was “inactive” each time. In addition, the Potency in assay [5] is 21.1 µM (active) and 23.5 µM (active) and 20.6 µM (active); in assay [6] it was 13.3 µM (active) and 18.6 µM (active) and 18.4 µM (active).

On to `CC(=O)OCC(CCn1cnc2cnc(N)nc21)COC(C)=O`, for which the Potency result (in assay [1]; in [2]; in assay [3]; in [4]; with Papain (Carica papaya); in [5]) was “inactive” throughout. For the same compound, in [6], the Potency result is “inactive”.

In the case of `CCOC(=O)c1ncn2c1CN(C)C(=O)c1cc(F)ccc1-2`, the Potency entry (in assay [1]; in assay [2]; in [3]; in the assay with Papain (Carica papaya); in assay [5]; in assay [6]) was “inactive” each time. Also, the Potency entry in [4] was “inactive and 13.5 µM (active)”.

As for `CC(CCc1ccc(O)cc1)NCCc1ccc(O)c(O)c1` (stereo unspecified), the Potency in assay [7] is 31.6 µM (active) and 39.8 µM (active) and 50.1 µM (active). Also, in assay [8], the max response was 27% (inactive). Also, the Potency entry (in [4]; with Papain (Carica papaya)) was “inactive” in each case.

`NC12CC3CC(CC(C3)C1)C2`: the Potency result (in assay [7]; in assay [1]; in assay [2]; with Papain (Carica papaya); in [5]; in assay [6]) was “inactive” in each case. Also, the max response in assay [8] is 12.2% (inactive) and 7.67% (inactive).

Turning to `CCC1(C)CC(=O)NC1=O` (stereo unspecified), the Potency result (in assay [1]; in assay [2]; in [3]; in assay [4]; in the assay with Papain (Carica papaya); in assay [5]) was “inactive” throughout. The Potency entry in assay [6] was “inactive”. Further, in assay [9], the compound was called inactive.

For `NC(=O)OCC(COC(N)=O)c1ccccc1`, the Potency result (in assay [1]; in assay [2]; in assay [3]; in [4]; with Papain (Carica papaya); in assay [5]) was “inactive” in each case. In addition, the Potency entry in assay [6] is “inactive”.

With `CN(C)CCCN1c2ccccc2CCc2ccc(Cl)cc21`, the Potency entry (in [7]; in assay [1]; in [4]; with Papain (Carica papaya)) was “inactive” each time. Also, in [8], the max response is -4.23% (inactive). Also, the Potency in assay [6] is 16.8 µM (active) and 18.6 µM (active).

As for `Nc1ccn([C@H]2CC[C@@H](CO)O2)c(=O)n1`, the Potency entry (in [1]; in assay [2]; in assay [3]; in assay [4]; with Papain (Carica papaya)) was “inactive” throughout.

On to `NS(=O)(=O)c1cc2c(cc1Cl)NCNS2(=O)=O`, for which the Potency result (in [1]; in [2]; in [3]; in assay [4]; in the assay with Papain (Carica papaya); in assay [5]) was “inactive” throughout. Moreover, in assay [6], the Potency result was “inactive”.

Regarding `O=C1N(c2ccccc2)c2ccccc2C1(Cc1ccncc1)Cc1ccncc1`, the Potency entry (in assay [1]; in assay [2]; in [3]; with Papain (Carica papaya); in assay [5]; in assay [6]) was “inactive” throughout. Moreover, the Potency in assay [4] is 2.19 µM (active).

For the compound `O=C(Nc1ccc([N+](=O)[O-])cc1Cl)c1cc(Cl)ccc1O`, the Potency result (in assay [7]; in assay [1]; in the assay with Papain (Carica papaya)) was “inactive” throughout. Besides, the Potency in assay [8] was 5.01 µM (active); in [3], 13.5 µM (active); in assay [4] it was 4.77 µM (active); in assay [5], 11.8 µM (active); in assay [6], 11.8 µM (active).

As for `CCCNCC(O)COc1ccccc1C(=O)CCc1ccccc1` (stereo unspecified), the Potency entry (in assay [7]; in [1]; with Papain (Carica papaya)) was “inactive” in each case. Further, the Potency in [5] was 18.6 µM (active); in assay [6], 15 µM (active) and 16.6 µM (active).

`CN1CCN2c3ccccc3Cc3ccccc3C2C1` (stereo unspecified): the Potency entry (in [1]; in assay [2]; in assay [4]; in the assay with Papain (Carica papaya)) was “inactive” in each case.

Regarding `CC(C)(C)C(=O)Oc1ccc(S(=O)(=O)Nc2ccccc2C(=O)NCC(=O)O)cc1`, the Potency result (in assay [1]; in assay [2]; in [3]; in the assay with Papain (Carica papaya); in assay [5]; in assay [6]) was “inactive” each time.

With `Nc1c2c(nc3ccccc13)CCCC2`, the Potency result in assay [1], in assay [2], in assay [4], in assay [5] and in assay [6] was “inactive” in each case. Moreover, the Potency in assay [3] was 9.77 µM (active).

Take `Clc1ccc2nsnc2c1NC1=NCCN1`: the Potency entry (in assay [1]; in [2]; in assay [4]; in the assay with Papain (Carica papaya); in [5]; in assay [6]) was “inactive” throughout. Besides, the Potency in [3] is 17.4 µM (active).

For `Nc1nnc(-c2cccc(Cl)c2Cl)c(N)n1`, the Potency result (in assay [1]; in assay [2]; in [4]; in the assay with Papain (Carica papaya); in assay [5]; in [6]) was “inactive” in each case.

Turning to `CC(C)NCC(O)COc1ccc(CCOCC2CC2)cc1` (stereo unspecified), the Potency result (in assay [1]; in [2]; in [3]; in assay [4]; with Papain (Carica papaya); in [5]) was “inactive” each time. For the same compound, the Potency entry in [6] was “inactive”.

As for `C[C@](N)(Cc1ccc(O)c(O)c1)C(=O)O`, the Potency result (in assay [1]; in [2]; in assay [4]; in the assay with Papain (Carica papaya); in [5]; in assay [6]) was “inactive” each time.
